Experimental data: PubChem BioAssay
Calls of active or inactive are those of the source.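 The calls were made as follows, unless noted: active = visually confirmed hit in the image check and inhibition above 20%; inconclusive = visually confirmed hit but inhibition not above 20%; inactive = no visual hit in the image check.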

assay: reduction of polyQ htt aggregates in cells – imaging, exon1htt(103Q)mCFP cells, high-content imaging, primary screen (AID 483;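 active = visual image review flags a hit and inhibition of aggregation exceeds 20%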;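 also: compound exposure lasted 3 days before fixation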;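 as to nuclei count: percent of the per-plate median nuclei count of sample wells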); settings: exon1htt(103Q)mCFP cell line, aggregate imaging, at 2 µM; inhibition of aggregation: stronger effect = higher value; nuclei count: measured here: cell count, toxicity

Structure (SMILES)	inhibition of aggregation	nuclei count [%]
O=C(OCC(=O)c1cccs1)C1=COCCO1	-9.8% (inactive)	105
Cc1ccc(-c2cn3cccnc3n2)cc1NC(=O)c1ccc(Br)o1	30.5% (inactive)	66.8
Cc1cnc(NC(=O)CSc2nc3ccccc3c(=O)[nH]2)s1	-0.5% (inactive)	99.4
CCCCn1nnnc1NCc1cccs1	0.4% (inactive)	105
CCCOc1cccc(NC(=O)c2c(-c3ccccc3)noc2C)c1	7.5% (inactive)	92.7
CCC(=O)N1C(=O)CCN(C(C)=O)c2ccccc21	-2.5% (inactive)	109
O=C(NCc1ccc2c(c1)OCO2)C1CCC(CNc2c(N3CCCCC3)c(=O)c2=O)CC1 (stereo not given)	2.3% (inactive)	109
O=C(Cc1c(F)cccc1Cl)Nc1ccncc1	1% (inactive)	104
CSc1nc(N2CCOCC2)c2ccccc2n1	13.4% (inactive)	80.7
Nc1ccc(-n2c(N)c(C(=O)NCc3ccc4c(c3)OCO4)c3nc4ccccc4nc32)cc1	16.7% (inactive)	93.9
COc1ccc(S(=O)(=O)Cc2ccc(C(=O)N3CCOCC3)o2)cc1	-10.7% (inactive)	93
Cc1sc2nc(SCC(=O)N3CCN(CCO)CC3)n(-c3ccccc3)c(=O)c2c1C	-7.3% (inactive)	111
CCc1ccc(C2CC(c3cccc(OC)c3)n3nc(N)nc3N2)cc1 (stereo not given)	3.7% (inactive)	111
CCCc1cc(C(=O)Nc2ccccc2C(=O)OC)no1	4.8% (inactive)	92.4
COc1cccc(C(=O)Nc2c(C(N)=O)oc3ccccc23)c1	28.5% (inactive)	89.2
Nc1nc2n(n1)C(c1cccc(Cl)c1)CC(c1ccc(F)cc1)N2 (stereo not given)	-13.4% (inactive)	100
O=C(O)C1CCCN1c1ncnc2c1oc1ccccc12 (stereo not given)	11.5% (inactive)	101
Cc1cc(C)nc(NS(=O)(=O)c2ccc(NC(=O)Cn3c(=O)oc4ccccc43)cc2)n1	26% (inactive)	63.8
CCCCn1c(CN(C)Cc2ccccc2)nc2c1c(=O)n(C)c(=O)n2C	13.2% (inactive)	57
Oc1cccc(Nc2nc(NCC3CCCO3)c3ccccc3n2)c1 (stereo not given)	-4.4% (inactive)	95.5

Structure (SMILES)	inhibition of aggregation	nuclei count [%]
Cc1ccc(-n2c(SCC3CCCCO3)nnc2-c2ccco2)cc1 (stereo not given)	7.5% (inactive)	86.9
Cc1ccc(S(=O)(=O)NCCSc2nnnn2-c2ccc(C(N)=O)cc2)cc1	2.1% (inactive)	115
CCN1CCN(CCNC(=O)c2cn(C(C)c3ccccc3F)nn2)CC1 (stereo not given)	-18.1% (inactive)	112
C(#Cc1ccccc1)Cn1nnc2ccccc21	11.6% (inactive)	73.2
Cc1nccn1CCCN1C(=O)OC2(CCCCC2)C1(C)O (stereo not given)	2.3% (inactive)	113
CCOc1cc2[nH]c(=S)n(CC3CCCO3)c(=O)c2cc1OCC (stereo not given)	1% (inactive)	104
Cc1ccccc1Cn1ccc(NC(=O)c2cnn3c(C(F)(F)F)cc(-c4ccco4)nc23)n1	10.6% (inactive)	96.8
O=C1c2ccccc2C(Nc2ccc3nc(-c4cccnc4)[nH]c3c2)N1Cc1ccco1 (stereo not given)	23.2% (inactive)	90
CCOc1ccc(N(CC(=O)NC2CCCC(C)C2C)S(=O)(=O)c2c(C)noc2C)cc1 (stereo not given)	20.7% (inactive)	131
CCOC(=O)Cn1ncc(-c2ccccc2)c1N	-6.8% (inactive)	67.2
CS(=O)(=O)N(CC(=O)Nc1cccc(F)c1)Cc1ccccc1	2.5% (inactive)	107
Cc1cc(/C=N/n2cnnc2)c(C)n1-c1cccc(Cl)c1	31% (inactive)	32.1
CCOC(=O)c1[nH]c(C)c(C(=O)Nc2ccc(C)cc2C)c1C	20.1% (inactive)	36.6
CCOC(=O)n1c(SCC(=O)N(CC)CC)nc2ccccc21	10.7% (inactive)	102
CCNc1ccc2c(Cl)cc(=O)oc2c1	25.1% (inactive)	72.6
COCCCNC(=O)CCCn1c(=O)c2ccccc2n(CC(=O)Nc2c(C)cccc2C)c1=O	-15.7% (inactive)	105
CC(=O)NC(C)C(=O)OCC(=O)Nc1ccc(Br)cc1 (stereo not given)	5.5% (inactive)	112
O=C1c2ccccc2C(Nc2ccc(F)cc2F)N1CCN1CCOCC1 (stereo not given)	19.4% (inactive)	101
COC(=O)[C@H](CCSC)NC(=O)Nc1cc(C)ccc1C	7.6% (inactive)	90.6
CC(=O)Nc1ccc(NC(=O)C(C)Oc2ccccc2F)cc1 (stereo not given)	9.4% (inactive)	104

assay: endothelial E-selectin expression blockers – imaging, HUVEC, immunofluorescence, MLSMR starter and 10KST1 sets, primary screen (AID 487); settings: HUVEC TNFalpha-induced E-selectin immunofluorescence imaging, at 2 µM; inhibition: stronger effect = higher value; nuclei count: measured here: cell number, toxicity;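 as to inhibition: signal is fraction of cell area covered by stained E-selectin grains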;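 as to nuclei count: 100% = median nuclei count of all wells on the same plate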

Structure (SMILES)	inhibition	nuclei count [%]
O=C(OCC(=O)c1cccs1)C1=COCCO1	5.3% (inactive)	119
Cc1ccc(-c2cn3cccnc3n2)cc1NC(=O)c1ccc(Br)o1	-274% (inactive)	103
Cc1cnc(NC(=O)CSc2nc3ccccc3c(=O)[nH]2)s1	65% (active)	98.4
CCCCn1nnnc1NCc1cccs1	-66.2% (inactive)	119
CCCOc1cccc(NC(=O)c2c(-c3ccccc3)noc2C)c1	-32% (inactive)	116
CCC(=O)N1C(=O)CCN(C(C)=O)c2ccccc21	-39.7% (inactive)	130
O=C(NCc1ccc2c(c1)OCO2)C1CCC(CNc2c(N3CCCCC3)c(=O)c2=O)CC1 (stereo not given)	11.9% (inactive)	104
O=C(Cc1c(F)cccc1Cl)Nc1ccncc1	-34.2% (inactive)	124
CSc1nc(N2CCOCC2)c2ccccc2n1	-56.6% (inactive)	114
Nc1ccc(-n2c(N)c(C(=O)NCc3ccc4c(c3)OCO4)c3nc4ccccc4nc32)cc1	-16.4% (inactive)	117
COc1ccc(S(=O)(=O)Cc2ccc(C(=O)N3CCOCC3)o2)cc1	-79.8% (inactive)	105
Cc1sc2nc(SCC(=O)N3CCN(CCO)CC3)n(-c3ccccc3)c(=O)c2c1C	-55% (inactive)	121
CCc1ccc(C2CC(c3cccc(OC)c3)n3nc(N)nc3N2)cc1 (stereo not given)	-40.1% (inactive)	104
CCCc1cc(C(=O)Nc2ccccc2C(=O)OC)no1	-50.4% (inactive)	111
COc1cccc(C(=O)Nc2c(C(N)=O)oc3ccccc23)c1	-34.6% (inactive)	121
Nc1nc2n(n1)C(c1cccc(Cl)c1)CC(c1ccc(F)cc1)N2 (stereo not given)	-13.6% (inactive)	106
O=C(O)C1CCCN1c1ncnc2c1oc1ccccc12 (stereo not given)	22.9% (inactive)	96.9
Cc1cc(C)nc(NS(=O)(=O)c2ccc(NC(=O)Cn3c(=O)oc4ccccc43)cc2)n1	-31.3% (inactive)	122
CCCCn1c(CN(C)Cc2ccccc2)nc2c1c(=O)n(C)c(=O)n2C	16.4% (inactive)	103
Oc1cccc(Nc2nc(NCC3CCCO3)c3ccccc3n2)c1 (stereo not given)	-47.9% (inactive)	104

Structure (SMILES)	inhibition	nuclei count [%]
Cc1ccc(-n2c(SCC3CCCCO3)nnc2-c2ccco2)cc1 (stereo not given)	-17.5% (inactive)	102
Cc1ccc(S(=O)(=O)NCCSc2nnnn2-c2ccc(C(N)=O)cc2)cc1	-14.3% (inactive)	111
CCN1CCN(CCNC(=O)c2cn(C(C)c3ccccc3F)nn2)CC1 (stereo not given)	-32.9% (inactive)	110
C(#Cc1ccccc1)Cn1nnc2ccccc21	-5% (inactive)	103
Cc1nccn1CCCN1C(=O)OC2(CCCCC2)C1(C)O (stereo not given)	-4.4% (inactive)	105
CCOc1cc2[nH]c(=S)n(CC3CCCO3)c(=O)c2cc1OCC (stereo not given)	-51.1% (inactive)	115
Cc1ccccc1Cn1ccc(NC(=O)c2cnn3c(C(F)(F)F)cc(-c4ccco4)nc23)n1	-7.4% (inactive)	99.2
O=C1c2ccccc2C(Nc2ccc3nc(-c4cccnc4)[nH]c3c2)N1Cc1ccco1 (stereo not given)	-24.3% (inactive)	93.2
CCOc1ccc(N(CC(=O)NC2CCCC(C)C2C)S(=O)(=O)c2c(C)noc2C)cc1 (stereo not given)	-33.2% (inactive)	111
CCOC(=O)Cn1ncc(-c2ccccc2)c1N	-51.5% (inactive)	96.2
CS(=O)(=O)N(CC(=O)Nc1cccc(F)c1)Cc1ccccc1	-19.3% (inactive)	106
Cc1cc(/C=N/n2cnnc2)c(C)n1-c1cccc(Cl)c1	40.1% (inactive)	46
CCOC(=O)c1[nH]c(C)c(C(=O)Nc2ccc(C)cc2C)c1C	-53.4% (inactive)	103
CCOC(=O)n1c(SCC(=O)N(CC)CC)nc2ccccc21	44.9% (inactive)	93.9
CCNc1ccc2c(Cl)cc(=O)oc2c1	-6.6% (inactive)	98.3
COCCCNC(=O)CCCn1c(=O)c2ccccc2n(CC(=O)Nc2c(C)cccc2C)c1=O	-64% (inactive)	99.1
CC(=O)NC(C)C(=O)OCC(=O)Nc1ccc(Br)cc1 (stereo not given)	-23.8% (inactive)	116
O=C1c2ccccc2C(Nc2ccc(F)cc2F)N1CCN1CCOCC1 (stereo not given)	-46.2% (inactive)	124
COC(=O)[C@H](CCSC)NC(=O)Nc1cc(C)ccc1C	-5.7% (inactive)	86.5
CC(=O)Nc1ccc(NC(=O)C(C)Oc2ccccc2F)cc1 (stereo not given)	4.3% (inactive)	112
